Screening data from PubChem.
This is a sample that favours compounds with a hit; in the whole collection about 5% have one here.
ALR H2O2 inh = inhibitors of human ALR sulfhydryl oxidase, primary screen, biochemical, H2O2 detection, HRP-luminol luminescence, single point; FAD-linked sulfhydryl oxidase ALR (Homo sapiens), P55789; purified ALR, DTT oxidation; inhibition, % (concentration not given with the values); 290,000 tested, 3.8% active;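 active = mean replicate inhibition above about 79%, with every replicate also reaching it, limit read from the data; inconclusive = only one of the two criteria met; inactive = mean below limit and not every replicate reaching it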
Target sequence (P55789 whole entry, looked up): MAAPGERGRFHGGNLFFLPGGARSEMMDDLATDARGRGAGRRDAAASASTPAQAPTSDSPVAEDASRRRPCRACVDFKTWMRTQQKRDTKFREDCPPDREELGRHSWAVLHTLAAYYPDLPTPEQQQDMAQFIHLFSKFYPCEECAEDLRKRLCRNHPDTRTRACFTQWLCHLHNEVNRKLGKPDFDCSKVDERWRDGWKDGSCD
CHT block = inhibitors of human choline transporter CHT. High affinity choline transporter 1 (Homo sapiens), Q9GZV3. CHT-expressing cells, membrane potential dye, choline response; stronger effect = lower value. B-score at 10 µM. 310,000 tested, 0.86% active. AID 488975, 2010;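 active = B-score over 3 SD under the library average, and starting fluorescence ratio not unusually high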;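 note: choline stimulus applied at its EC90 after an EC20 pre-addition; B-score computed on integrated fluorescence ratio after choline addition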
AI-2 QS mod = Vibrio harveyi AI-2 quorum sensing modulators, primary screen, JMH597 strain, luminescence/OD600 ratio | Vibrio harveyi JMH597 AI-2 luminescence/OD600 ratio, 9 h; stronger effect = lower value; strain lacks LuxN and CqsS sensors; 0 = neutral-control median | activity change, % at 7.5 µM | 300,000 tested, 0.4% active | AID 2094, 2009; in the data active = activity change below about -75%, passing the limit was not always enough; inconclusive = no clear call, values can overlap the other calls;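 note: luminescence divided by OD600 gain over 9 h not by final OD600 alone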
PREPL inh = PREPL enzyme inhibitors, primary screen, biochemical, fluorescence polarization | Prolyl endopeptidase-like (Homo sapiens), Q4J6C6 | recombinant PREPL, fluorescence polarization activity-based probe | inhibition, % at 5.96 µM | 320,000 tested, 0.68% active | AID 2751, 2010;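 note: 0% = enzyme with DMSO and 100% = wells lacking enzyme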
CHT allo act = CHT positive allosteric modulators, primary screen, cell-based, membrane potential dye, choline EC20 | High affinity choline transporter 1 (Homo sapiens), Q9GZV3 | CHT-expressing cells; stronger effect = higher value; LV-AA mutant CHT in HEK293 cells | B-score at 10 µM | 310,000 tested, 0.49% active;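 active = initial fluorescence not abnormally high and integrated response B-score, plate-corrected, over 3 SD above library mean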
PREPL inh cf = human PREPL enzyme inhibitors, confirmation, biochemical, fluorescence polarization; shares compounds with PREPL inh; recombinant PREPL, fluorescence polarization activity probe; inhibition, % at 5.96 µM; 2,000 tested, 67% active;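 note: 0% = protein with DMSO and 100% = wells lacking protein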
* = called active by the depositor; i = inactive; ? = inconclusive; / = not tested or not shown. Cut-off read from the data, not from the text of the source, unless noted: active = inhibition above about 43%; inactive = the rest.

SMILES | ALR H2O2 inh | CHT block | AI-2 QS mod | PREPL inh | CHT allo act | PREPL inh cf
S=c1nc[nH]c2c1cnn2-c1ccccc1 | 25 | i | 14 | -6 | i | /
O=C(Nn1cnc2ccccc2c1=O)c1ccccc1[N+](=O)[O-] | -3 | i | 10 | -12 | i | /
CCOc1ccc(N/C(N)=N/c2nc(C)cc(C)n2)cc1 | -1 | i | 22 | 14 | i | /
CCNc1c2c3c(cccc3n(C)c1=O)C(=O)c1ccccc1-2 | -9 | i | -6 | 69* | i | 54*
CC(=O)c1ccc(Nc2c3c(nc4ccccc24)CCCC3)cc1 | -11 | i | 7 | 10 | i | /
CCCC(=O)Nc1ccc2c(c1)nc1n2CCN(CCOC)C1 | -9 | i | 24 | / | i | /
COC(=O)c1ccccc1NC(=S)N1CCN(c2ccccc2)CC1 | 8 | i | -4 | -3 | i | /
COc1ccc(CC(=O)N2CCN(S(=O)(=O)c3cc(Cl)ccc3Cl)CC2)cc1 | -4 | / | / | 79* | / | 18
C#CCOCCOCCOCCNc1nc(N2CCN(C(=O)CCCCCCCCCCNC(=O)[C@H](CCCCN)n3cc(C)nn3)CC2)nc(N2CCN(C(=O)CCCCCCCCCCNC(=O)[C@H](CCCN=C(N)N)n3cc(C[C@@H](C)CC)nn3)CC2)n1 | 3 | i | / | 47* | i | 56*
CN(C)CCCN(C(=O)c1ccc2ccccc2c1)c1nc2cc3c(cc2s1)OCO3 | 1 | i | 0 | -9 | i | /
Cc1ccccc1Cn1c(=N)n(CC(O)c2ccco2)c2ccccc21 (stereo unspecified) | 1 | i | 17 | 45* | i | 43
O=C(C[n+]1ccc(C(=O)N/N=C/c2ccc(Cl)cc2Cl)cc1)c1ccccc1 | -15 | i | 9 | 45* | i | 24
C#CCOCCOCCOCCNc1nc(N2CCN(C(=O)[C@H](Cc3ccc(O)cc3)n3cc([C@@H](N)CC(C)C)nn3)CC2)nc(N2CCN(C(=O)[C@H](Cc3cc4ccccc4[nH]3)n3cc([C@@H](N)CC(C)C)nn3)CC2)n1 | / | i | 13 | 53* | i | 50*
CCCCCCCCCCCCCCCC[n+]1cccc2ccccc21 | 4 | i | / | 56* | 8.7* | 42
O=C(NCCCN1CCOCC1)c1cc(-c2ccc(Br)cc2)on1 | / | i | -13 | 6 | i | /
O=[N+]([O-])c1ccc(N2CCN(C(=S)Nc3ccc(F)cc3F)CC2)cc1 | -5 | i | -14 | -47 | i | /
CCN1/C(=C/c2cccc[n+]2C)Sc2ccc(OC)cc21 | 98* | i | -7 | 48* | i | 46*
CN(C)c1ccc(C(CN)c2c[nH]c3ccccc23)cc1 (stereo unspecified) | 2 | i | 10 | 61* | i | 57*
COc1ccc(/C=C/c2nc3ccccc3n2Cc2ccccc2OC)cc1 | -1 | i | 1 | 49* | i | 47*
CCC(NC(=O)CCl)c1ccc(C)cc1 (stereo unspecified) | 2 | i | 35 | 7 | i | /
Cc1ccc(S(=O)(=O)Nc2c(C)nc3nc[nH]n3c2=O)c(C)c1 | 10 | i | 20 | -1 | i | /
CC12CNCC(C)(CN(C(c3ccccc3)c3ccccc3)C1)C2 | -6 | i | 23 | 46* | i | 13
CNC(=S)N1N=C(c2ccc(OC)cc2)CC1c1ccc(N(C)C)cc1 (stereo unspecified) | -2 | i | 29 | 56* | i | 60*
CCN(CC)CCN1c2ccccc2Sc2ccc3ccccc3c21 | 98* | i | 28 | 46* | i | 37
O=C(C1=C[C@@H](c2ccc3c(c2)OCO3)C[C@@H](OCc2ccc(CO)cc2)O1)N1CCOCC1 | -3 | i | 38 | 50* | i | 44*
CCC(=O)N1CCN(C(=O)c2ccccc2)CC1 | -6 | i | / | 5 | i | /
CCN(C(=O)CCS(=O)(=O)c1cc2c(cc1Cl)NC(=O)CO2)c1ccccc1 | 49 | i | 7 | -4 | i | /
COc1ccc(CN(CC(=O)NCCc2ccccc2)C(=O)CCC(=O)Nc2cc(C)ccn2)cc1 | -5 | i | 2 | -11 | i | /
Cn1c(=O)c(NCCc2ccccc2)c2c3c(cccc31)C(=O)c1ccccc1-2 | -32 | i | 10 | 163* | i | 166*
O=c1[nH]n2c(=O)c3c([nH]c2c1N=Nc1cccc(Cl)c1)CCCC3 | 18 | i | 9 | 55* | i | 58*
